Calb FLC – C. albicans growth modulation with fluconazole; C. albicans CaCi-2 (fluconazole-resistant clinical isolate) + fluconazole, Alamar Blue growth, 48 h; growth inhibition, % (concentration not given with the values); hit rate 0.57% among 300,000; AID 1979;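 active = growth inhibition above about 58% in most replicates, limit read from the data, passing the limit was not always enough; inconclusive = exactly half the replicates above a set limit; inactive = most replicates below a set limit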;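 also: all wells also contain fluconazole at 8 µg/ml as a sub-toxic cotreatment; 0% = median of DMSO wells and 100% = median of geldanamycin control wells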
Beta cell apopt – blocks beta cell apoptosis; INS-1E cytokine-induced death, ATP luminescence, 48 h; percent of positive-control rescue, neutral wells zero; protection from apoptosis, % (no concentration beside the values); hit rate 0.8% among 300,000; AID 435005;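 active = Every replicate reaches about 75%, or at least half do and their mean reaches it too, limit read from the data; inconclusive = At least half of replicates reach the limit but their mean does not; inactive = Under half of replicates reach the limit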;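 also: 0% = cytokine-treated negative control wells and 100% = positive control rescue; higher means more ATP so stronger rescue from cytokine killing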
697 NFkB inh – lowers PMA/ionomycin-induced NF-kB signal in 697 B cells; AID 435022; 697 B-cell NF-kB luciferase reporter, 16 h; inhibition, % at 4 µM; hit rate 0.33% among 330,000; in the data active = inhibition above about 35%
Jurkat NFkB inh – lowers PMA/ionomycin-induced NF-kB signal in Jurkat cells. PMA/ionomycin-induced NF-kB luciferase reporter, luminescence. inhibition, % at 4 µM. hit rate 0.53% among 330,000. AID 435003; in the data active = inhibition above about 50%
Shn3 3UTR inh – Schnurri-3 reporter inhibition in Clone20 osteoblasts; hit rate 0.52% among 360,000; Clone20 osteoblast Shn3 3'UTR firefly luciferase, 24 h; inhibition, % at 12.5 µM; AID 588674;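 active = mean inhibition of at least 75% with every replicate also reaching 75%; inconclusive = mean inhibition at least 75% but some replicate below; inactive = mean inhibition below 75%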;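 also: 0% = median of neutral control wells and 100% = pilot-screen positive control compound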
Active calls of the source: *; u = inconclusive; x = not tested or not shown. Most compounds without a hit are left out; they make up all but 2% or so of the library.

SMILES	Calb FLC	Beta cell apopt	697 NFkB inh	Jurkat NFkB inh	Shn3 3UTR inh
CC(=O)c1ccc(-c2ccc(-c3cc(=O)oc4c(C(C)C)ccc(C)c34)cc2)cc1	x	x	-5	x	44
CN(C)C1CCN(Cc2cc(COCc3ccccc3)c3cccnc3c2O)C1 (stereo unspecified)	x	77*	-61	25	88*
O=C(NCc1cc([N+](=O)[O-])ccc1O)c1cccnc1Sc1ccccc1Cl	86*	4	-18	-2	3
Cc1ccc(S(=O)(=O)NNC(=O)c2ccc3ccccc3n2)cc1	4	-3	4	9	2
Cc1ccc(-c2nc3ccc(Cl)cc3c(=O)n2O)cc1	106*	4	7	9	-12
COc1ccc2[nH]cc(CCNC(=O)/C=C/[C@H]3O[C@@H](n4cc(C)c(=O)[nH]c4=O)C[C@@H]3O)c2c1	x	x	x	x	-3
Cc1ccc(S(=O)(=O)N2[C@H](c3cccc(Cl)c3)CC(=O)[C@@H]3CN(S(=O)(=O)c4ccccc4C)[C@H](c4ccc(Cl)cc4)C[C@@H]32)cc1	x	x	x	x	89*
COc1ccc(NC(=O)c2sc3ncnc(N4CCN(c5ccccn5)CC4)c3c2C)cc1Cl	-1	x	-37	14	88*
O=C1N/C(=N\N=C\c2cccnc2)SC1Cc1ccc(SC(F)F)cc1 (stereo unspecified)	70	88*	-34	-1	61
CCOc1ccccc1N1CCN(C(=O)NCc2ccc(C)cc2)CC1	2	3	-3	9	22
CC(C)(C)c1ccc2cccc(F)c2n1	x	x	x	x	6
O=[N+]([O-])c1ccc(S(=O)(=O)c2ccccc2)nc1	-10	106*	-76	25	93*
N#CC1=C(N)N2C(=C(C#N)C1c1ccc(Br)cc1)Nc1ccccc12 (stereo unspecified)	55	109*	8	-2	x
O=C(COc1cccc2ccccc12)N/N=C/c1ccccc1OCc1ccc(C(=O)O)cc1	15	-6	16	4	-1
O=c1c2ccccc2nc(COc2ccccc2)n1/N=C/c1cc([N+](=O)[O-])ccc1O	-3	79*	-55	5	60
O=C(NCCOCCOCCNC(=O)c1cccnc1)c1cccnc1	0	120*	-8	-18	-17
CC(=O)Nc1ccc(Cl)c(C(N)=O)c1	-30	-7	12	4	-21
Cc1ccsc1C(=O)OCC(=O)Nc1sccc1C(N)=O	96*	x	-55	-43	-105
CCOC(=O)c1sc(NC(=O)c2c(C)nn(Cc3ccccc3)c2C)cc1C	x	88*	-10	-17	34
COc1ccc(C=C2C=C(C(C)(C)C)C(=O)C(C(C)(C)C)=C2)cc1OC	-5	-4	-82	-38	93*
O=C(NCc1cccnc1)c1cc(-c2ccco2)on1	-6	101*	-9	-17	-31
COn1c(-c2ccccc2)nc2ccc(Cl)cc21	33	5	-67	-66	-39
CCCCC(Nc1ncnc2ccccc12)C(=O)O (stereo unspecified)	-9	-3	20	6	-17
Cc1ccc(C)c(Oc2ncnc(N)c2[N+](=O)[O-])c1	-7	-11	9	12	-3
BrC(=C\c1ccccc1)/C=N/n1cnnc1	86*	x	x	x	52
SMILES	Calb FLC	Beta cell apopt	697 NFkB inh	Jurkat NFkB inh	Shn3 3UTR inh
CC(C)(C)c1ccc(C(=O)Nc2ccc(C(=O)NCc3cccnc3)cc2)cc1	39	113*	-9	11	52
CCOc1ccc(/C=N/Nc2ccc(Cl)nn2)c(O)c1	5	119*	-15	5	32
Cn1cccc1/C=N/NC(=O)Cc1cccs1	-2	105*	2	-12	11
O=C(NNC(=O)c1cc(-c2ccc(Cl)cc2)nc2ccccc12)c1csc(N2CCOCC2)n1	82*	9	8	2	6
O=C(NC1CC1)C1=C[C@H](c2ccc(C(F)(F)F)cc2)C[C@H](OCc2ccc(CO)cc2)O1	11	x	-19	-24	-27
Cc1cccc(N2CCN(c3nc(C)cc(C)c3C#N)CC2C)c1 (stereo unspecified)	90*	-2	-1	-20	-39
CNc1cc(-c2ccc(CC#N)cc2)ncn1	x	x	x	x	-76
CCn1c(C)nc2cc(-c3nnc(-c4c(-c5ccccc5)noc4C)o3)ccc21	15	113*	2	0	86*
CCCn1c(C)cc(C(=O)CN2C(=O)c3ccccc3S2(=O)=O)c1C	x	x	x	x	83*
CCc1ccc(/C=C/C(=O)c2cc(Br)ccc(=O)c2O)cc1	94*	0	-22	6	14
CCC(C)C(Nc1ncnc2scc(-c3ccccc3)c12)C(=O)O (stereo unspecified)	-2	-3	-3	0	-5
COc1ccc(S(=O)(=O)N2CCCCC2)cc1NC(=O)C1COc2ccccc2O1 (stereo unspecified)	-3	x	-21	-3	-18
Cc1cc(C)c2sc(NC(=O)C3CC3)nc2c1	-4	-1	-8	-29	-35
CC(C)C1C(=O)N(Cc2cn(Cc3ccco3)nn2)CCS(=O)(=O)N1Cc1ccc(-c2ccc(F)cc2)cc1 (stereo unspecified)	x	x	x	x	46
COC(=O)[C@H](CC(C)C)NS(=O)(=O)N(Cc1ccccc1)[C@@H](CC(C)C)C(=O)OC	x	-16	10	-4	7
CC(C)C[C@H](CO)N(Cc1ccccc1)S(=O)(=O)N(Cc1ccccc1)[C@@H](CO)CC(C)C	x	-5	-2	5	66
CCSc1nc(-c2ccccc2)nc(C(Cl)Cl)n1	-33	94*	-7	-7	23
Cc1ccc(CNc2ccc3c(c2)ncn3C)cc1	13	-2	-31	-29	-101
COc1cc(OC)cc(C(=O)NNC(=O)Cc2ccc(OC)c(S(=O)(=O)N3CCOCC3)c2)c1	110*	5	-18	-7	59
CCN1CCN(C(c2cccs2)C(C)NS(=O)(=O)c2ccc(C)cc2)CC1 (stereo unspecified)	-7	-1	-5	-13	7
Cc1cc(C)c2sc(NNC(=O)c3ccc(S(=O)(=O)N4CCc5ccccc5C4)cc3)nc2c1	8	101*	-47	29	96*
O=C(NCCc1ccc(Cl)cc1)c1ccc2c(c1)OCO2	-19	3	-161	-141	-95
